In PubChem BioAssay AID2238 (Southern Research Specialized Biocontainment Screening …, 2010):
The source made the active and inactive calls. The rule behind the calls is not given here.

Assay: antiviral protection of cells from WNV – synthesized analogs, SAR follow-up (AID 2238)
Conditions: max CPE inhibition: measured here: maximum CPE inhibition observed, at 40 µM, stronger effect = higher value unless noted

Row | Compound | max CPE inhibition | outcome
1 | Cc1cccc2nc3n(c(=O)c12)CCC3 | 1.92% | inactive
2 | c1ccc2c(c1)CN1CCCC1=N2 | 2.6% [measured here: maximum CPE inhibition observed, at 80 µM, stronger effect = higher value] | inactive
3 | CCCN(C(=O)c1ccccc1Cl)c1nc(-c2ccc(OC)cc2)cs1 | 0.77% | inactive
4 | COc1ccc(-c2csc(N(C)C(=O)c3ccccc3Cl)n2)cc1 | 1.16% [measured here: maximum CPE inhibition observed, at 5 µM, stronger effect = higher value] | inactive
5 | O=[N+]([O-])c1ccc2c(c1)C(O)N1CCCC1=N2 (stereo unspecified) | 1.83% | inactive
6 | O=c1c2cccc(Cl)c2nc2n1CCC2 | 1.83% | inactive
7 | COc1ccc(-c2csc(N(Cc3ccccc3)C(=O)c3ccccc3Cl)n2)cc1 | 2.87% | inactive
8 | O=C(Nc1nc(-c2ccc(Cl)cc2)cs1)c1ccccc1F | 1.34% | inactive
9 | CC1(O)c2cc(Br)ccc2N=C2CCCN21 (stereo unspecified) | 1.3% [measured here: maximum CPE inhibition observed, at 0.16 µM, stronger effect = higher value] | inactive
10 | COc1ccc(NC(=O)CSc2nc3ccccc3c(=O)n2-c2ccc(F)cc2)cc1 | 2.96% | inactive
11 | CCOC(=O)C1(Cc2ccccc2C(F)(F)F)CCN(C2CCN(C(C)=O)CC2)CC1 | 1.58% [measured here: maximum CPE inhibition observed, at 20 µM, stronger effect = higher value] | inactive
12 | COc1cccc(C(NC(=O)c2ccccc2)c2ccc3cccnc3c2O)c1 (stereo unspecified) | 5.83% [measured here: maximum CPE inhibition observed, at 5 µM, stronger effect = higher value] | inactive
13 | Cc1cccc2c(=O)n3c(nc12)CCC3 | 1.97% | inactive
14 | COc1ccc(-c2csc(NC(=O)c3ccccc3F)n2)cc1 | 1.03% | inactive
15 | COc1ccc(-c2csc(N(C(=O)c3ccccc3Cl)C(C)C)n2)cc1 | 1.92% | inactive
16 | O=c1c2cc(Cl)cc(Cl)c2nc2n1CCC2 | 1.72% | inactive
17 | Cc1ccc2nc3n(c(=O)c2c1)CCC3 | 2.12% | inactive

Row | Compound | max CPE inhibition | outcome
18 | COc1ccc(-c2csc(NC(=O)c3cccc(Cl)c3)n2)cc1 | 1.98% | inactive
19 | COc1cccc(-n2c(SCC(=O)Nc3ccc4c(c3)CCC4)nc3ccccc3c2=O)c1 | 26.8% [measured here: maximum CPE inhibition observed, at 20 µM, stronger effect = higher value] | inactive
20 | CCN(CC)CCCNC(=S)N1CCN(c2nc(-c3ccc(F)cc3)cs2)CC1 | 29.4% [measured here: maximum CPE inhibition observed, at 20 µM, stronger effect = higher value] | inactive
21 | CCCCN(C(=O)c1ccccc1Cl)c1nc(-c2ccc(OC)cc2)cs1 | 1.9% | inactive
22 | O=C(Nc1nc(-c2ccc(Cl)cc2)cs1)c1ccc(Cl)cc1 | 0.79% | inactive
23 | O=C(Nc1nc(-c2ccc(Cl)cc2)cs1)c1cccc(Cl)c1 | 0.85% | inactive
24 | Nc1ccc2nc3n(c(=O)c2c1)CCC3 | 1.56% | inactive
25 | O=C(Nc1nc(-c2ccc(Cl)cc2)cs1)c1ccccc1Cl | 0.4% | inactive
26 | O=c1c2cc(Br)ccc2nc2n1CC/C2=C/c1ccccc1 | 1.37% | inactive
27 | COc1ccc(-c2csc(N(CCCN(C)C)C(=O)c3ccccc3F)n2)cc1 | 3.61% [measured here: maximum CPE inhibition observed, at 80 µM, stronger effect = higher value] | inactive
28 | COc1ccccc1NC(=O)CSc1nc2ccccc2c(=O)n1-c1ccc(F)cc1 | 0.86% [measured here: maximum CPE inhibition observed, at 20 µM, stronger effect = higher value] | inactive
29 | COc1ccc(-c2csc(NC(=O)c3ccc(Cl)cc3)n2)cc1 | 6.01% | inactive
30 | CC1CC(C)CN(C(=O)CSc2nc3ccccc3c(=O)n2-c2ccc(F)cc2)C1 (stereo unspecified) | 2.88% | inactive
31 | O=C(CSc1nc2ccccc2c(=O)n1-c1ccc(F)cc1)Nc1cccc2ccccc12 | 2.57% | inactive
32 | O=c1c2cc(I)ccc2nc2n1CCC2 | 0.68% | inactive
33 | COc1ccc(-c2csc(NC(=O)c3ccccc3Cl)n2)cc1 | 1.74% | inactive
